Here are results for 17 molecules from PubChem BioAssay (NCATS).

Inconclusive results are not listed. Where a call stands in place of a potency, no number is given. The source made the active and inactive calls. The call rests on the fitted dose curve; in most records, active means well fitted inhibition curve with a large enough effect; inconclusive means small, poorly fitted or top-dose-only effect; inactive means no such curve, though single readings can be large or run the other way.

The nature of this assay: Primary qHTS for inhibitors of nuclear receptor binding SET domain protein 2 (NSD2) in an RCH-ACV wild type WT cells (2C) (AID 1645877). Further: nearly all actives have a fitted effect of over 70% in size. To be noted: RCH-ACV (leukaemia line) NSD2 WT (2C) viability, CellTiter-Glo, 72 h; series mostly up to 44.9 µM.
Turning to `COCC(=O)Nc1c(I)c(C(=O)NCC(O)CO)c(I)c(C(=O)N(C)CC(O)CO)c1I` (configuration not stated), the Potency result is “inactive”.
Then `CCc1nnc(NS(=O)(=O)c2ccc(N)cc2)s1`, with “inactive”; and `O=C(O)c1ccccc1OP(=O)(O)O`, with “inactive”; and `CCCCCCCCCCC(CO)CCCCCCCC` (configuration not stated), with “inactive”.
As for `NS(=O)(=O)c1cc(C2(O)NC(=O)c3ccccc32)ccc1Cl` (configuration not stated), the Potency entry is “inactive”.
In the case of `C[C@@H](N)C(=O)O`, the Potency result is “inactive”.
The value for `CCN(CC)CCOC(=O)C(c1ccccc1)c1ccccc1` was “inactive”; that for `NS(=O)(=O)c1cc(-c2nn[nH]n2)c(NCc2cccs2)cc1Cl` was “inactive”; that for `CC(C)NC[C@@H](O)COc1ccc(CC(N)=O)cc1` was “inactive”.
The value for `C=CCN1C[C@H](C(=O)N(CCCN(C)C)C(=O)NCC)C[C@@H]2c3cccc4[nH]cc(c34)C[C@H]21` was “inactive”; that for `c1ccc2[nH]ccc2c1` was “inactive”.
Then `CN1CCN(C(=O)C2CCCCC2)CC1`, with “inactive”; and `CCCCC1(COC(=O)CCC(=O)O)C(=O)N(c2ccccc2)N(c2ccccc2)C1=O`, with “inactive”; and `CN[C@@H]1[C@@H](O)[C@@H](O[C@@H]2[C@H](O)[C@H](O[C@H]3OC(CN)=CC[C@H]3N)[C@@H](N)C[C@H]2N)OCC1(C)O` (some centres not stated), with “inactive”.
Regarding `CC(=O)OCC(COC(C)=O)OC(C)=O`, the Potency result is “inactive”.
The value for `Cc1c(Cn2ccnc2)c2ccccc2n1CCC(=O)O` was “inactive”.
The value for `CC1CCc2cc(F)cc3c(=O)c(C(=O)O)cn1c23` (configuration not stated) was “inactive”.
